The results in this text go back to ChEMBL document CHEMBL3988442, “University of Dundee, Small-Polar-MMV Screening Library” (2021).

Set-up in all cases: scale not given: direction of the effect not stated beside the values
For assay [1], the target named is Protein translocase subunit SecA (Escherichia coli (strain K12)) (UniProt P10408). The assay is described as follows: Assay to Identify E. coli SecA ATPase Inhibitors. As to conditions: 30 µM. The class given is functional.
The target of assay [2] is T1, Ubiquitin-activating enzyme e1, putative (Leishmania donovani (strain BPK282A1)) (UniProt E9BSI1).
T1 sequence (whole entry): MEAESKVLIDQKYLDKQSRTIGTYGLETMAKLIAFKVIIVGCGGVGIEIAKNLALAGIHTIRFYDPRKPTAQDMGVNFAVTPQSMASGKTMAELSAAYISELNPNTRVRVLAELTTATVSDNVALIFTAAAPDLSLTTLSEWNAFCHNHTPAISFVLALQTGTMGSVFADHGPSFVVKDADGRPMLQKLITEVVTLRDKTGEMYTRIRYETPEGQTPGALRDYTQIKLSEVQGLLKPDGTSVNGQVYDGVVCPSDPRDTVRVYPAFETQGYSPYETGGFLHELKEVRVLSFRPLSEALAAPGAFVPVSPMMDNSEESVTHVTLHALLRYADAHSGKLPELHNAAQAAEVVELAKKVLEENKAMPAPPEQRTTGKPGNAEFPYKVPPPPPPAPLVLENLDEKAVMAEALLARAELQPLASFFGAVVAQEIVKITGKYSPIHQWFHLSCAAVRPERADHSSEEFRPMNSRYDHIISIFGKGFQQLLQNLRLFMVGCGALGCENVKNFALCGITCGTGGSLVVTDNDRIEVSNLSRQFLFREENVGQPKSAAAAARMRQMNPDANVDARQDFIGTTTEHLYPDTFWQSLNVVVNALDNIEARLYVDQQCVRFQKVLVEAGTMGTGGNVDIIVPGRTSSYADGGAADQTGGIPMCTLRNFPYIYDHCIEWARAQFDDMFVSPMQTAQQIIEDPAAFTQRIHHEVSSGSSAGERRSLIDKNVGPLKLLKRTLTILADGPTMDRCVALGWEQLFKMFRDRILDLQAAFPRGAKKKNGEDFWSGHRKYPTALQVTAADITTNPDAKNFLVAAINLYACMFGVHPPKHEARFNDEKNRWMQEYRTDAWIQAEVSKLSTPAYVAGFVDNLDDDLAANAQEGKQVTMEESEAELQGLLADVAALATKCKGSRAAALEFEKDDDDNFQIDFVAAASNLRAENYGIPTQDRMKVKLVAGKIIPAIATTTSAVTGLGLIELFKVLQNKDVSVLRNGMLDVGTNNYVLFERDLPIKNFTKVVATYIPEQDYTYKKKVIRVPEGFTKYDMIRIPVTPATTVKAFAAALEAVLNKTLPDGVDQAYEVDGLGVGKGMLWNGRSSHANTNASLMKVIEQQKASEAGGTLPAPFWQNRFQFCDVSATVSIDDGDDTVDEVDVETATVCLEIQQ
The assay is described as follows: Leishmania donovani Ubiquitin Activating Enzyme (LdE1). The class given is functional. The conditions noted are these: 30 µM.

Assay [3] deals with AMP-activated protein kinase, AMPK (Homo sapiens) (UniProt P54646+O43741+P54619+Q9UGJ0+Q9Y478+Q13131+Q9UGI9). The assay is described as follows: AMP-dependent Kinase enzyme assay. An in vitro enzyme assay that detects ADP turnover that is directly proportional to AMPK activity. This uses naive AMPK that is activated during the assay with MK-8722. The class given is functional. The conditions noted are these: 30 µM.

In assay [4] the target is Sialic acid-binding Ig-like lectin 9 (Homo sapiens) (UniProt Q9Y336). The assay is described as follows: Hs-Siglec9 ALPHAscreen SOP 20170721. The conditions noted are these: 10 µM. (In Alpha technology, singlet oxygen from a donor bead excites a nearby acceptor bead.)
Sialic acid-binding Ig-like lectin 9 (Homo sapiens), sequence (Q9Y336 whole entry): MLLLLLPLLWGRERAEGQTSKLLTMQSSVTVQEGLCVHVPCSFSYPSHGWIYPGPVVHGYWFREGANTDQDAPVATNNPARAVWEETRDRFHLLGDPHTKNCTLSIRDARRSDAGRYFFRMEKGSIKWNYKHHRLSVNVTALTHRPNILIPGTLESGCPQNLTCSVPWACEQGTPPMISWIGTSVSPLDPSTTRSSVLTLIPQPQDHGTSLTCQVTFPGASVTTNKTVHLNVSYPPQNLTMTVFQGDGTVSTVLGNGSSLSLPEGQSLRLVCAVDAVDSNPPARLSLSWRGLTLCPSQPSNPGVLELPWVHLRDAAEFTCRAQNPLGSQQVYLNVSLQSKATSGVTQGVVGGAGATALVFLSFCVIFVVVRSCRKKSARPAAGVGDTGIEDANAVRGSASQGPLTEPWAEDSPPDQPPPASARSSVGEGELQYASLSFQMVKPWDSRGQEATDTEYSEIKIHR
Assay [5] concerns Trypanosoma cruzi. The assay is described as follows: Trypanosoma cruzi phosphomannomutase and mannose-1-phosphate guanylyltransferase assay. The conditions noted are these: 10 µM. Type of assay: functional.
Assay [6] deals with T2, Arginase-2, mitochondrial (Homo sapiens) (UniProt P78540).
T2 sequence (whole entry): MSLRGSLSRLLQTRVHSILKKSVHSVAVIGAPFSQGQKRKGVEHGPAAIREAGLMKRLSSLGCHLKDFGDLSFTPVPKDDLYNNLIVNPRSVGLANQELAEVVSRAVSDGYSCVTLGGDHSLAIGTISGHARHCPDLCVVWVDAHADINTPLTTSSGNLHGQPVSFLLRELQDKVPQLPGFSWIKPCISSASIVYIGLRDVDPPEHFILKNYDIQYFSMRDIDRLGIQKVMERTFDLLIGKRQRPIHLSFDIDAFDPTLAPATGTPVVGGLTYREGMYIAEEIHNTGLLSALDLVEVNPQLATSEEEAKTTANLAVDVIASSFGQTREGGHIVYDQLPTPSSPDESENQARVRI
The assay is described as follows: in vitro enzyme assay to detect the production of urea directly proportional to the activity of Arginase II. Also: in the data most compounds retested in dose-response had high values. The conditions noted are these: 33.3 µM. The class given is functional.

Assay [7] deals with T3, Proteasome subunit beta (Trypanosoma cruzi) (UniProt O96673).
T3 sequence (whole entry): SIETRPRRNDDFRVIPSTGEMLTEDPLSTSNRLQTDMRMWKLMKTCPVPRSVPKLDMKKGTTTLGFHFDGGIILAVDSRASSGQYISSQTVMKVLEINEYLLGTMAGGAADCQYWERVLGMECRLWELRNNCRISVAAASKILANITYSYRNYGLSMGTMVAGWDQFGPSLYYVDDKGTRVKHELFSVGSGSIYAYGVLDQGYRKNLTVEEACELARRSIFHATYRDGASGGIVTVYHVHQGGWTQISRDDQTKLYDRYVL
The assay is described as follows: Trypanosoma cruzi proteasome chymotrypsin-like activity (TcProtChymo) assay. Also: in the data most compounds retested in dose-response had high values. Type of assay: functional. As to conditions: 9.37 µM.

For assay [8], the species on record is Homo sapiens. The assay is described as follows: To identify inhibition of the IFN signalling (Jak-Stat) pathway via expression of an eGFP reporter gene under the control of an IFN-stimulated response element (ISRE) containing MxA promoter. Type of assay: functional. As to conditions: 30 µM. A general note: Reporter assays use an easily measured gene product as a stand-in for the process of interest.

The target in assay [9] is T4, Tyrosyl-tRNA synthetase, putative (Trypanosoma cruzi (strain CL Brener)) (UniProt Q4DSP6).
T4 sequence (whole entry): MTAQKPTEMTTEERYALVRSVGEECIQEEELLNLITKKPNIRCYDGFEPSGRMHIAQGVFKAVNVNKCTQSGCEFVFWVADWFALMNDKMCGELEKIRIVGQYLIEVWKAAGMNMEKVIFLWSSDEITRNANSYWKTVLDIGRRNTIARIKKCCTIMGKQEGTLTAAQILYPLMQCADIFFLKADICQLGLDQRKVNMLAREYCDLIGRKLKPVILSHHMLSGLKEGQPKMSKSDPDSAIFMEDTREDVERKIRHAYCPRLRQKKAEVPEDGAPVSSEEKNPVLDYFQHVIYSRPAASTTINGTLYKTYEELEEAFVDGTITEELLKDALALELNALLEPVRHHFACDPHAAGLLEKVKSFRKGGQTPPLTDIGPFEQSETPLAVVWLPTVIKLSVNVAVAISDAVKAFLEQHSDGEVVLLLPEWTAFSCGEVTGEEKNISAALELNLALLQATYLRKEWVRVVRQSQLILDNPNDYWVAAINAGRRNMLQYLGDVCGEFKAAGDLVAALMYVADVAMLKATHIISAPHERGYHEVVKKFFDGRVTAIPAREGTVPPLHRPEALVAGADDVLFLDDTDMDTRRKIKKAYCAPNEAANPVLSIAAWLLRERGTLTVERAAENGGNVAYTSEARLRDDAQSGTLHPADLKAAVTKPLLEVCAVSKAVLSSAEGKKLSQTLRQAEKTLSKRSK
The assay is described as follows: Trypanosoma cruzi tyrosyl tRNA synthetase (TcYRS) _High Tyrosine SOP. Also: in the data most compounds retested in dose-response had high values. Type of assay: functional. As to conditions: 30 µM.

Assay [10] addresses T4, Tyrosyl-tRNA synthetase, putative (Trypanosoma cruzi (strain CL Brener)). The assay is described as follows: Trypanosoma cruzi tyrosyl tRNA synthetase (TcYRS) SOP. As to conditions: 30 µM. Type of assay: functional.
The target of assay [11] is Chromo domain-containing protein 1 (Saccharomyces cerevisiae (strain ATCC 204508 / S288c) (Baker's yeast)) (UniProt P32657). The assay is described as follows: ScCHD-1 Enzyme Inhibition Assay. Also: in the data most compounds retested in dose-response had high values. The class given is functional. As to conditions: 30 µM.
Chromo domain-containing protein 1 (Saccharomyces cerevisiae (strain ATCC 204508 / S288c) (Baker's yeast)), sequence (P32657 whole entry, the tested form may be a part): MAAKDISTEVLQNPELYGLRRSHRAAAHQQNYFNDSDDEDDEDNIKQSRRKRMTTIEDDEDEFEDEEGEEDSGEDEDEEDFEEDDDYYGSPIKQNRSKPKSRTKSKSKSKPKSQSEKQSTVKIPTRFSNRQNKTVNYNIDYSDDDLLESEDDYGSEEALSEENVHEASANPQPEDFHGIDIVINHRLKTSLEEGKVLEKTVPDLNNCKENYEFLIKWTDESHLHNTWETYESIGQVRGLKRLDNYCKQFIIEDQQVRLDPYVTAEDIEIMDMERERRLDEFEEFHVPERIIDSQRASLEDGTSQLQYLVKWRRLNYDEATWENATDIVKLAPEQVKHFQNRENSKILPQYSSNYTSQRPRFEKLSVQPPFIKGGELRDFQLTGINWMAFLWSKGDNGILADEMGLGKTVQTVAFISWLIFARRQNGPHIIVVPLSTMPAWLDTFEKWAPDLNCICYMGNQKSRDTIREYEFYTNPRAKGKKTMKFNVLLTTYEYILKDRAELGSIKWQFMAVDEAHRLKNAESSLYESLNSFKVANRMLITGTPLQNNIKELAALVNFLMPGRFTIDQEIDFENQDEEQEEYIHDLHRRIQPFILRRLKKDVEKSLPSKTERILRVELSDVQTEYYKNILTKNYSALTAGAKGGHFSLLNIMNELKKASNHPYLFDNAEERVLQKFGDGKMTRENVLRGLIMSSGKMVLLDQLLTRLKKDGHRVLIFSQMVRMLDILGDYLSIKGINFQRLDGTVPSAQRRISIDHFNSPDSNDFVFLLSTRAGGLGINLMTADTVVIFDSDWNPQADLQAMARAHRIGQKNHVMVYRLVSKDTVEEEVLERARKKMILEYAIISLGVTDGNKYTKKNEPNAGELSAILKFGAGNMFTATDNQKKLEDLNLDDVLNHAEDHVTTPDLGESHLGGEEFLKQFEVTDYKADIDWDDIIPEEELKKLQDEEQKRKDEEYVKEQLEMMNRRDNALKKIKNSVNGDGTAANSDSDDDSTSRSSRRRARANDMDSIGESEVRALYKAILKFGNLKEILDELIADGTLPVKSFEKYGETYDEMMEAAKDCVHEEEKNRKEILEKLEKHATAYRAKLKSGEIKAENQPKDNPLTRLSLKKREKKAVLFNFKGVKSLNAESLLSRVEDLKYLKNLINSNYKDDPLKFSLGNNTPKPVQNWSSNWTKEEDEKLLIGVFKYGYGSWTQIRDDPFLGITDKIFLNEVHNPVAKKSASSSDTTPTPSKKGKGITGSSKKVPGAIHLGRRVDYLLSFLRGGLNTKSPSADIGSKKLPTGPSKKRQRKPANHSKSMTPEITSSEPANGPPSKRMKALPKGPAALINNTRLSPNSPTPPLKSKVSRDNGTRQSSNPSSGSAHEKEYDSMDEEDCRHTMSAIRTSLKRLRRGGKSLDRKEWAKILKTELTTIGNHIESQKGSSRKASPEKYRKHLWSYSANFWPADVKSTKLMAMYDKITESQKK

SMILES strings stand for the structures. For some of these results: Entries with a potency or affinity are not part of this list.

Protein translocase subunit SecA (Escherichia coli (strain K12)), sequence (P10408 whole entry): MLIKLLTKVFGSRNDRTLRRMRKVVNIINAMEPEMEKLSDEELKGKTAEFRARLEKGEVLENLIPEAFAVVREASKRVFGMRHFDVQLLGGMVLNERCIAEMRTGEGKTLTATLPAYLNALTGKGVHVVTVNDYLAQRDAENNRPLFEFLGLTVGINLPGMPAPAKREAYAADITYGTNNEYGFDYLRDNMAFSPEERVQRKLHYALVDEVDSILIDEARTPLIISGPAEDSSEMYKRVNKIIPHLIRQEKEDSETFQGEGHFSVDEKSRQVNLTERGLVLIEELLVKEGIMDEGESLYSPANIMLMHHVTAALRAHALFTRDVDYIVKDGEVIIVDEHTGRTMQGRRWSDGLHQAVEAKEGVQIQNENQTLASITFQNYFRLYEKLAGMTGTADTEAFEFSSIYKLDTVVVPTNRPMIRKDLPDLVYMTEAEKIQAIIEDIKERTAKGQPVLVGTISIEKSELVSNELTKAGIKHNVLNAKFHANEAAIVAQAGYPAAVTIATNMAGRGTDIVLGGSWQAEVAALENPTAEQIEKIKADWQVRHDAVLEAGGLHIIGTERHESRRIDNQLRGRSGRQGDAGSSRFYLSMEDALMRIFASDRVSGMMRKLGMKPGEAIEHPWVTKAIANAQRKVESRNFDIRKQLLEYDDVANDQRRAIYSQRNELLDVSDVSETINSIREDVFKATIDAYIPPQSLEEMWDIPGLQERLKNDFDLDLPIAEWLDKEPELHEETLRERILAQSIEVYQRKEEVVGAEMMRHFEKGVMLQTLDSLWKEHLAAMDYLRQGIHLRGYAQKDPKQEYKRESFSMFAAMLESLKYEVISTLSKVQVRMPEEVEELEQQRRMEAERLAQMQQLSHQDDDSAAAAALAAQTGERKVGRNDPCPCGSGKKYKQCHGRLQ

Turning to `Cc1nn(CC(=O)N2CCN(c3ccncc3)CC2)c(C)c1Cl`, the Percent Effect in assay [1] is -3.26%; in assay [2], 10.5%; in assay [3], 1.94%; in assay [4], 4.31%; in [5], 1.66%; in [6], -18.9%. Also, the Percent Effect was 12.6% in assay [7]; 16.3% in assay [8]; 5.32% in assay [9]; 15.6% in assay [10]; -7.63% in assay [11].
On to `CCc1ccccc1NC(=O)N1CCn2cnc(COC)c2C1`, for which the Percent Effect in assay [1] was -3.57%; in [2], 8.11%; in assay [3], -9.76%; in [4], 17.5%; in assay [5], 5.38%; in [6] it was 15.1%. The Percent Effect in assay [7] is 0.601%; in [8] it was 17.8%; in [9], 5.38%; in assay [10], -1.24%; in [11], -5.57%.
Take `Cc1cc(CN2CCC(CNC(=O)c3nccc4ccccc34)C2)[nH]n1` (stereo unspecified): the Percent Effect in assay [1] was 1.25%; in [2] it was 10.8%; in [3] it was -15.5%; in assay [4], 7.44%; in [5] it was 4.2%; in [6], 15.6%. Besides, the Percent Effect in assay [7] was 12.3%; in assay [8], 26.4%; in [9], 11.8%; in [10], 25.9%; in assay [11] it was -2.74%.
On to `Cc1cc(C[C@@H]2CCC[C@H]2NCc2cc(C)c(O)c(C)c2)on1`, for which the Percent Effect in [1] was 0.891%; in [2] it was 9.46%; in [3], 18.3%; in assay [4] it was -0.421%; in assay [5], -9.88%; in assay [6], -0.232%. Besides, the Percent Effect was 15.1% in assay [7]; 41.8% in [8]; 0% in [9]; 9.09% in assay [10]; -12.1% in [11].
For `CC(NC(=O)CSCC#N)c1cccc(NC(=O)c2ccccc2)c1` (stereo unspecified), the Percent Effect in [1] is -6.35%; in assay [2], 15.8%; in [3], -4.8%; in [4] it was 13.9%; in assay [5], 4.76%; in assay [6], 1.08%. Besides, the Percent Effect was 8.38% in assay [7]; 12.6% in assay [8]; 5.42% in assay [9]; 23.5% in [10]; -7.99% in [11].
As for `CCOc1cc(C)nc(N2CCN(C(=O)c3ccc[nH]3)CC2)n1`, the Percent Effect in assay [1] is -3.03%; in assay [2], 2.7%; in assay [3] it was 1.91%; in assay [4], 13.3%; in assay [5], -6.59%; in [6], 2.77%. Moreover, the Percent Effect was 3.23% in assay [7]; 22.2% in assay [8]; -0.99% in [9]; 3.66% in assay [10]; 1.45% in [11].
For `COc1cccc2cc(CNC(=O)N3CCCC(O)C3)oc12` (stereo unspecified), the Percent Effect in assay [1] was -6.3%; in assay [2] it was -2.53%; in assay [3] it was -3.54%; in [4] it was 1.57%; in assay [5] it was 8.59%; in assay [6], -3.8%. In addition, the Percent Effect is 1.39% in [7]; 6.63% in [8]; 3.45% in assay [9]; 8.86% in assay [10]; -5.74% in assay [11].
Turning to `O=C(NCCCn1cncn1)NCC(c1ccccc1)N1CCCC1` (stereo unspecified), the Percent Effect in assay [1] is -4.8%; in assay [2] it was 2.6%; in [3], -5.77%; in assay [4], -8.15%; in assay [5], 5.58%; in assay [6], -2.32%. Besides, the Percent Effect was 14.6% in assay [7]; 6.64% in assay [8]; 3.81% in assay [9]; 2.35% in assay [10]; -23.6% in assay [11].
Regarding `CCc1n[nH]c(C2CN(C(=O)c3csnn3)CCO2)n1` (stereo unspecified), the Percent Effect in assay [1] is -7.28%; in [2], 10.4%; in assay [3] it was 0.934%; in assay [4], 4.09%; in assay [5] it was 7.15%; in assay [6], -5.26%. In addition, the Percent Effect in [7] is 6.06%; in assay [8], 3.52%; in assay [9], 2.86%; in assay [10], 11.8%; in assay [11] it was -11.6%.
Consider `CSCCNC(=O)c1ccc(OC2CCN(CC(C)(C)C)CC2)c(Cl)c1`, for which the Percent Effect is -3.94% in assay [1]; 8.11% in assay [2]; -0.678% in assay [3]; 31.3% in assay [4]; 7.53% in [5]; 0.248% in [6]. The Percent Effect was 7.47% in assay [7]; -3.54% in assay [8]; 2.15% in assay [9]; 8.64% in assay [10]; -9.27% in assay [11].
With `O=C(C1CCCCN1Cc1nc(-c2ccco2)no1)N1CCCC1` (stereo unspecified), the Percent Effect was -8.23% in assay [1]; -2.7% in [2]; 7.91% in assay [3]; 4.5% in assay [4]; -5.11% in assay [5]; -1.66% in assay [6]. Also, the Percent Effect in assay [7] is 2.33%; in assay [8], 6.46%; in assay [9] it was 0%; in [10], 3.66%; in assay [11], 5.11%.
